From the supplement of paper PMC8975748
Counter-ions that a name gives are not always drawn.

These compounds were tested on Saccharomyces cerevisiae BY4741 SeMeCo community (assay: z-score of subpopulation abundance vs DMSO median, subpopulation auxotrophic for HLU; higher = larger share of this subpopulation than in DMSO controls). Conditions: 10 µM; 24 h; SM minimal medium; subpopulation (auxotrophy): HLU.
In short: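 Subpopulation abundance was reported as a z-score against the median of vehicle wells. The Saccharomyces cerevisiae BY4741 community, carrying four plasmids that each restored one auxotrophy and encoded a distinct fluorescent protein, was grown 24 h in minimal SM medium in 384-well plates holding library drugs at 10 µM final. Cells were paraformaldehyde-fixed and imaged by automated confocal microscopy, with single-auxotroph fluorescent strains used for thresholds and autofluorescence correction.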

Row | Compound | z-score of subpopulation abundance
1 | NC(=O)N1c2ccccc2CC(=O)c2ccccc21 [Oxcarbazepine] | -0.11
2 | CC(=O)OCC1=C(C(=O)O)N2C(=O)[C@@H](NC(=O)CSc3ccncc3)[C@H]2SC1 [Cephapirin Benzathine] | 0.25
3 | COc1ccc(C[C@H](N)C(=O)N[C@H]2[C@@H](O)[C@H](n3cnc4c(N(C)C)ncnc43)O[C@@H]2CO)cc1 [Puromycin 2HCl] | -0.44
4 | OCc1ccccc1O[C@@H]1O[C@H](CO)[C@@H](O)[C@H](O)[C@H]1O [Salicin] | -0.13
5 | O=C(CCCN1CCC(O)(c2ccc(Cl)cc2)CC1)c1ccc(F)cc1 [Haloperidol] | 0.13
6 | COc1cc(O)c(C(=O)Nc2nc(C(=O)NCCN(C(C)C)C(C)C)cs2)cc1OC [Acotiamide] | 1.61
7 | CC(=O)OCC(CCn1cnc2cnc(N)nc21)COC(C)=O [Famciclovir] | -0.67
8 | O=C(c1ccccc1)c1ccc2n1CCC2C(=O)O (stereo unspecified) [Ketorolac] | -0.97
9 | CC[C@H]1OC(=O)[C@H](C)[C@@H](O[C@H]2C[C@@](C)(OC)[C@@H](O)[C@H](C)O2)[C@H](C)[C@@H](O[C@@H]2O[C@H](C)C[C@H](N(C)C)[C@H]2O)[C@](C)(O)C[C@@H](C)[C@@H]2N[C@@H](COCCOC)O[C@H]([C@H]2C)[C@]1(C)O [Dirithromycin] | -0.71
10 | C#CCC(Cc1cnc2nc(N)nc(N)c2n1)c1ccc(C(=O)N[C@@H](CCC(=O)O)C(=O)O)cc1 (stereo partly specified) [Pralatrexate] | 0.5
11 | NNc1nncc2ccccc12 [Hydralazine HCl] | -0.68
12 | COc1cccc2c1C(=O)c1c(O)c3c(c(O)c1C2=O)CC(O)(C(=O)CO)CC3OC1CC(N)C(O)C(C)O1 (stereo unspecified) [Doxorubicin (Adriamycin) HCl] | 12.3
13 | CCN1CCCC1CNC(=O)c1cc(S(N)(=O)=O)ccc1OC (stereo unspecified) [Sulpiride] | -1.3
14 | CCCCC(F)(F)[C@@]1(O)CC[C@H]2[C@@H](CC(=O)[C@@H]2CCCCCCC(=O)O)O1 [Lubiprostone] | -0.93
15 | CCCN[C@H]1CCc2nc(N)sc2C1 [Pramipexole] | 0.75
16 | Cc1c(Nc2ncccc2C(=O)O)cccc1C(F)(F)F [Flunixin Meglumin] | -1

Row | Compound | z-score of subpopulation abundance
17 | COc1ccc2[nH]c([S+]([O-])Cc3ncc(C)c(OC)c3C)nc2c1 (stereo unspecified) [Omeprazole Sodium] | 0.43
18 | CO[C@H]1C[C@@H]2CC[C@@H](C)[C@@](O)(O2)C(=O)C(=O)N2CCCC[C@H]2C(=O)O[C@H]([C@H](C)C[C@@H]2CC[C@@H](OP(C)(C)=O)[C@H](OC)C2)CC(=O)[C@H](C)/C=C(\C)[C@@H](O)[C@@H](OC)C(=O)[C@H](C)C[C@H](C)/C=C/C=C/C=C/1C [Ridaforolimus (Deforolimus, MK-8669)] | 23.1
19 | C#C[C@]1(OC(C)=O)CC[C@H]2[C@@H]3CCC4=C[C@@H](OC(C)=O)CC[C@@H]4[C@H]3CC[C@@]21C [Ethynodiol diacetate] | 0.1
20 | Cc1ccccc1C(OCCN(C)C)c1ccccc1 (stereo unspecified) [Orphenadrine Citrate] | 0.33
21 | CCOc1cc(N)c([N+](=O)[O-])cc1C(=O)NC1CCN(CC2CC=CCC2)CC1 (stereo unspecified) [Cinitapride Hydrogen Tartrate] | 0.47
22 | Cc1onc(-c2ccccc2)c1-c1ccc(S(N)(=O)=O)cc1 [Valdecoxib] | -0.52
23 | COc1ccc(Cc2cnc(N)nc2N)cc1OC [Diaveridine] | 0.14
24 | CC1(C)[C@H](C(=O)O)N2C(=O)C[C@H]2S1(=O)=O [Sulbactam sodium] | 0.64
25 | CCc1cc(C(N)=S)ccn1 [Ethionamide] | -0.14
26 | O=C(O)c1cc(=O)c2c(OCC(O)COc3cccc4oc(C(=O)O)cc(=O)c34)cccc2o1 [Disodium Cromoglycate] | -0.29
27 | Clc1ccc(C(Cn2ccnc2)OCc2c(Cl)cccc2Cl)c(Cl)c1 (stereo unspecified) [Isoconazole nitrate] | 2.86
28 | CCCCCCCCN=C(N)NC(N)=NCc1ccc(Cl)c(Cl)c1 [Olanexidine Hydrochloride semihydrate] | 5.73
29 | Nc1nc(N)nc(-c2cc(Cl)ccc2Cl)n1 [Irsogladine] | 0.75
30 | NC(=O)c1ncn([C@@H]2O[C@H](CO)[C@@H](O)[C@H]2O)n1 [Ribavirin] | -0.19
31 | CC1(C)S[C@@H]2[C@H](NC(=O)[C@H](N)c3ccccc3)C(=O)N2[C@H]1C(=O)OCOC(=O)[C@@H]1N2C(=O)C[C@H]2S(=O)(=O)C1(C)C [Sultamicillin] | 1.83
